The values below come from the supplement of paper PMC6555819.

What all share (assay): PBM binding z-score (relative to random genomic background probes); higher = stronger binding; sequences stand for … in GC…GCGATTGACAGCGTAGAATGAAGG
In test [1] the test system is FXR:RXRa (NR concentration 270 nM, RXRa partner concentration 90 nM). Summed up:
(§1)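 On custom Agilent 4×180K arrays, double-stranded probes with 34-nt variable regions carried direct-repeat seeds, single-nucleotide variants, half-site ablations or random human genomic background. Ligand-free nuclear receptor dimers were applied for 1 h, and binding was read with antibodies against each partner (one per run). Binding z-scores come from regression-normalized fluorescence, with the random background probes as reference.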

For test [2], the system named is LXRa:RXRa (NR concentration 270 nM, RXRa partner concentration 90 nM). Summed up: as §1
Test [3] deals with LXRa homodimer (NR concentration 270 nM). Summed up:
as §1

For test [4], the system named is LXRb:RXRa (NR concentration 270 nM, RXRa partner concentration 90 nM). Summed up: as §1
The subject of test [5] is LXRb homodimer (NR concentration 270 nM). Summed up:
as §1

The test system of test [6] is PPARa:RXRa (NR concentration 270 nM, RXRa partner concentration 90 nM). Summed up:
as §1

Test [7] has as its system PPARg:RXRa (NR concentration 180 nM, RXRa partner concentration 90 nM). The procedure, abridged:
as §1

The test system of test [8] is PPARg:RXRa 270nM:90nM, anti-RXR (NR concentration 270 nM, RXRa partner concentration 90 nM). Summed up:
as §1

Test [9] concerns PPARg:RXRa 30nM:10nM, anti-RXR (NR concentration 30 nM, RXRa partner concentration 10 nM). The procedure, abridged: as §1
In test [10] the test system is PPARg:RXRa 90nM:30nM, anti-RXR (NR concentration 90 nM, RXRa partner concentration 30 nM). Summed up: as §1
The subject of test [11] is PPARg:RXRa DBDmut IVT, anti-RXR (DBD mutation: RXRa K156A/R161A, NR concentration 270 nM, RXRa partner concentration 90 nM). The procedure, abridged:
as §1

The subject of test [12] is PPARg:RXRa IVT, anti-PPARg (NR concentration 270 nM, RXRa partner concentration 90 nM). Summed up:
as §1

Test [13] concerns PPARg DBDmut:RXRa IVT, anti-PPARg (DBD mutation: PPARg1 K132A/R137A, NR concentration 270 nM, RXRa partner concentration 90 nM). The procedure, abridged:
as §1

In test [14] the test system is PPARg DBDmut IVT, anti-PPARg (DBD mutation: PPARg1 K132A/R137A, NR concentration 270 nM). The procedure, abridged: as §1
Test [15] relates to PPARg homodimer (NR concentration 180 nM). Summed up:
as §1

The test system of test [16] is PXR:RXRa (NR concentration 270 nM, RXRa partner concentration 90 nM). The procedure, abridged:
as §1

Test [17] deals with PXR homodimer (NR concentration 270 nM). Summed up: as §1
The subject of test [18] is RARa:RXR (NR concentration 270 nM, RXRa partner concentration 90 nM). Summed up: as §1
In test [19] the test system is RARa homodimer (NR concentration 270 nM). The procedure, abridged:
as §1

In test [20] the test system is RARb:RXRa (NR concentration 270 nM, RXRa partner concentration 90 nM). The procedure, abridged: as §1

For TCTACTTGGTCAAAGGTCACACACTCGAAATGCG, the PBM binding z-score in test [1] was determined as 6.58; in test [2], 5.85; in [3], 4.37; in test [4] it was 5.9; in [5] it was 2.26; in test [6], 6.72. The PBM binding z-score was 11.9 in [7]; 9.98 in test [8]; 10.5 in test [9]; 11 in test [10]; 3.83 in test [11]; 6.58 in test [12]. In addition, the PBM binding z-score in test [13] was 2.43; in test [14] it was 3.34; in test [15] it was 4.9; in [16] it was 6.09; in [17] it was 1.84; in test [18], 7.73. Besides, the PBM binding z-score stood at 4.11 in [19] and 5.29 in [20].
Regarding TCAAATAGGTAAACAGGTGAAAGTCCGTAAGTTA, the PBM binding z-score is 0.954 in test [1]; 0.935 in test [2]; 0.164 in test [3]; 0.968 in test [4]; -0.112 in test [5]; 2.28 in test [6]. In addition, the PBM binding z-score was 2.64 in test [7]; 3.76 in [8]; 4.64 in test [9]; 4.28 in test [10]; 4.13 in test [11]; 3.99 in test [12]. For the same sequence, the PBM binding z-score was 0.833 in [13]; 0.995 in test [14]; 1.07 in test [15]; 0.682 in test [16]; 0.0929 in [17]; 1.16 in test [18]. Moreover, the PBM binding z-score is 1.7 in test [19] and 0.892 in test [20].
For CCTAGCAGGCCAGGGTCACGCAAGCATTTCGCTT, the PBM binding z-score in test [1] was 4.27; in test [2] it was 3.3; in [3], -0.658; in test [4], 3.24; in test [5] it was -0.358; in [6] it was 4.73. Further, the PBM binding z-score in test [7] is 3.11; in test [8], 3.95; in test [9], 0.595; in [10] it was 2.58; in [11] it was -0.356; in test [12] it was 1.95. The PBM binding z-score in [13] is -1.04; in [14], -1.59; in test [15] it was 1.16; in test [16], 3.96; in test [17] it was -0.56; in test [18], 4.99. The PBM binding z-score in test [19] is -0.191; in test [20], 3.4.
For CGTCCAAGGTCAAGGTCTGTGAAAGAGACTCGAA, the PBM binding z-score in [1] was 7.12; in test [2], 4.99; in [3], 0.422; in test [4], 3.92; in test [5], 0.346; in [6], 5.39. For the same sequence, the PBM binding z-score in [7] was 4.93; in test [8], 5.76; in test [9], 1.41; in test [10], 3.96; in test [11], 3.42; in [12], 3.88. The PBM binding z-score in test [13] turned out to be 2.1; in test [14], 0.39; in test [15], 4.29; in [16], 3.72; in [17], 0.462; in test [18], 4.54. The PBM binding z-score in test [19] is 1.7; in test [20], 5.24.
With ATATGTACGTTATCGGGTCATTCAGTTTGCGCAT, the PBM binding z-score is 2.05 in [1]; 2.01 in [2]; 1.02 in test [3]; 2.32 in test [4]; 1.03 in test [5]; 2.67 in [6]. The PBM binding z-score in test [7] was 1.3; in [8] it was 1.35; in test [9] it was 0.0555; in test [10] it was 0.972; in test [11], 1.03; in test [12], 2.37. The PBM binding z-score in test [13] is 1.71; in [14], 1.76; in [15], 1.32; in test [16] it was 3.32; in test [17] it was 7.47; in [18], 3.02. In addition, the results for the PBM binding z-score in [19] and in [20] were 0.585 and 1.93, respectively.
In the case of ATCTCTAGGTAACAACTTCAGTGAAAGAGAGGAC, the PBM binding z-score in test [1] came to 0.55; in test [2], 0.485; in test [3], 0.102; in test [4], 0.396; in test [5] it was 0.978; in test [6] it was 0.493. Moreover, the PBM binding z-score in test [7] is 0.782; in test [8] it was 0.618; in [9], 0.652; in [10], 0.573; in [11] it was 3.07; in test [12], 2.74. The PBM binding z-score in test [13] was 1.64; in test [14], 1.45; in test [15] it was 0.774; in test [16], 0.286; in test [17], 0.641; in test [18], 0.537. For the same sequence, the values for the PBM binding z-score in test [19] and in test [20] were 0.713 and 0.586, respectively.
As for TCATATAGGTAAACGGGTGAAAGTCCGTAAGTTA, the PBM binding z-score was 0.647 in test [1]; 0.398 in test [2]; 0.0709 in test [3]; 0.834 in test [4]; -0.231 in test [5]; 2.29 in test [6]. Moreover, the PBM binding z-score in [7] was 2.73; in [8] it was 3.65; in test [9], 3.72; in [10], 3.68; in test [11], 4.54; in test [12], 4.35. Moreover, the PBM binding z-score in test [13] turned out to be 1.22; in test [14], 1.51; in test [15] it was 0.689; in test [16], 0.621; in [17] it was 0.241; in test [18] it was 0.612. Also, the PBM binding z-score stood at 0.587 in [19] and 0.567 in [20].
